Measured values published in PubChem BioAssay (NCI).
About 83,000 compounds went through this panel and 20% of them were active in at least one assay; those are over-represented in the sample as a whole.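 Treatment: one concentration, 48 hours, 96-well format. Scoring: percent growth, with anything below 10 considered active.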 The source made the active and inactive calls.

Experiments:
Assay in all cases: NCI-60 one-dose screen, 48 h (100 = growth as untreated, 0 = no growth, -100 = all killed)
Conditions in all cases: 10 µM unless noted
HCT-15 colon = tested on: HCT-15 colon
HT29 colon = tested on: HT29 colon
SNB-75 CNS = tested on: SNB-75 CNS
SNB-19 CNS = tested on: SNB-19 CNS
U251 CNS = tested on: U251 CNS
PC-3 prostate = tested on: PC-3 prostate
SK-MEL-5 melanoma = tested on: SK-MEL-5 melanoma
UACC-62 melanoma = tested on: UACC-62 melanoma
SK-MEL-28 melanoma = tested on: SK-MEL-28 melanoma
SK-MEL-2 melanoma = tested on: SK-MEL-2 melanoma
EKVX NSCLC = tested on: EKVX NSCLC
SN12C renal = tested on: SN12C renal
UO-31 renal = tested on: UO-31 renal
TK-10 renal = tested on: TK-10 renal
ACHN renal = tested on: ACHN renal
CAKI-1 renal = tested on: CAKI-1 renal
A498 renal = tested on: A498 renal
CCRF-CEM leukemia = tested on: CCRF-CEM leukemia
MOLT-4 leukemia = tested on: MOLT-4 leukemia
LOX IMVI melanoma = tested on: LOX IMVI melanoma

Measured: growth

O=C(CCc1nnc(Cn2cnc3nc[nH]c3c2=O)o1)c1nc2ncccc2[nH]1
inactive: HCT-15 colon 104% | HT29 colon 92% | SNB-75 CNS 92.5% | SNB-19 CNS 94.6% | U251 CNS 101% | PC-3 prostate 105% | SK-MEL-5 melanoma 104% | UACC-62 melanoma 94.3% | SK-MEL-28 melanoma 111% | SK-MEL-2 melanoma 103% | EKVX NSCLC 102% | SN12C renal 95.1% | UO-31 renal 80.8% | TK-10 renal 96.9% | ACHN renal 105% | CAKI-1 renal 92.2% | A498 renal 94.8% | CCRF-CEM leukemia 90.5% | MOLT-4 leukemia 103%

COc1cc(CNC(=O)/C=C/C=C/c2ccc3c(c2)OCO3)ccc1OCc1cn(-c2ccc(C)c(C)c2)nn1
inactive: HCT-15 colon 81.3% | HT29 colon 91.6% | SNB-75 CNS 88.4% | SNB-19 CNS 79.5% | U251 CNS 86.3% | PC-3 prostate 75.1% | SK-MEL-5 melanoma 81.7% | UACC-62 melanoma 56.9% | SK-MEL-28 melanoma 54.1% | SK-MEL-2 melanoma 93.5% | EKVX NSCLC 94.1% | SN12C renal 84.9% | UO-31 renal 99.8% | TK-10 renal 120% | ACHN renal 81.3% | CAKI-1 renal 54.4% | A498 renal 80.3% | CCRF-CEM leukemia 95.7% | MOLT-4 leukemia 96.2%

COC(=O)[C@H]1CCCN1C[C@@H](O)CN1C(=O)/C(=C\c2cc(OC)c(OC)c(OC)c2)c2ccccc21
inactive: HCT-15 colon 98% | HT29 colon 110% | SNB-75 CNS 86% | SNB-19 CNS 95.9% | U251 CNS 87.3% | PC-3 prostate 91.4% | SK-MEL-5 melanoma 103% | UACC-62 melanoma 95.2% | LOX IMVI melanoma 97.2% | SK-MEL-2 melanoma 94.3% | SN12C renal 98.2% | UO-31 renal 82.1% | TK-10 renal 102% | ACHN renal 105% | CAKI-1 renal 93.1% | A498 renal 113% | CCRF-CEM leukemia 93.9% | MOLT-4 leukemia 81.6%

CC(=O)OCc1nc(C#N)c(N(C)C)o1
inactive: HCT-15 colon 88.6% | HT29 colon 99.2% | SNB-75 CNS 81.5% | SNB-19 CNS 95.9% | U251 CNS 95.5% | PC-3 prostate 104% | SK-MEL-5 melanoma 105% | UACC-62 melanoma 89.3% | SK-MEL-28 melanoma 109% | SK-MEL-2 melanoma 88.8% | EKVX NSCLC 90.6% | SN12C renal 97.7% | UO-31 renal 89.9% | TK-10 renal 84.1% | ACHN renal 98% | CAKI-1 renal 92.7% | A498 renal 84.7% | CCRF-CEM leukemia 88.2% | MOLT-4 leukemia 97.1%

CN[C@]12CC3(C=CC(=O)C=C3)O[C@@]1(Cc1ccc(OC)cc1)N(C)C(=O)N2
inactive: SNB-75 CNS 37.8% | SNB-19 CNS 64.4% | U251 CNS 10.9% | PC-3 prostate 27.6% | SK-MEL-5 melanoma 43% | SK-MEL-28 melanoma 18.1% | SK-MEL-2 melanoma 70.7% | EKVX NSCLC 96% | UO-31 renal 48.7% | TK-10 renal 24.1% | CAKI-1 renal 16% | A498 renal 97% | MOLT-4 leukemia 28%
active: HCT-15 colon 4.25% | HT29 colon 7.83% | UACC-62 melanoma -43% | SN12C renal 4.44% | ACHN renal -86.3% | CCRF-CEM leukemia 6.3%

O=[N+]([O-])/C(=C/C=C/c1ccccc1)c1ccccc1
inactive: HCT-15 colon 10.8% | HT29 colon 26.9% | SNB-75 CNS 57.3% | SNB-19 CNS 85.9% | U251 CNS 37.2% | PC-3 prostate 43.6% | SK-MEL-5 melanoma 82.4% | UACC-62 melanoma 70.5% | SK-MEL-2 melanoma 86.5% | SN12C renal 66.5% | TK-10 renal 91.1% | ACHN renal 10.6% | CAKI-1 renal 51.2% | A498 renal 50.4% | CCRF-CEM leukemia 36.5% | MOLT-4 leukemia 34.4%
active: LOX IMVI melanoma -0.767% | UO-31 renal -44.4%

O=C(/C=C/c1ccccc1)c1cccc(OCCCOc2cccc(C(=O)/C=C/c3ccccc3)c2)c1
inactive: HCT-15 colon 57.4% | HT29 colon 52.4% | SNB-75 CNS 93.9% | SNB-19 CNS 85.7% | U251 CNS 64.3% | PC-3 prostate 82.8% | SK-MEL-5 melanoma 100% | UACC-62 melanoma 87.3% | SK-MEL-28 melanoma 102% | SK-MEL-2 melanoma 101% | EKVX NSCLC 103% | SN12C renal 94.2% | UO-31 renal 74.2% | TK-10 renal 107% | ACHN renal 102% | CAKI-1 renal 86.4% | A498 renal 92% | CCRF-CEM leukemia 76.5% | MOLT-4 leukemia 86.9%

C=CCn1c(SCC(=O)Nc2ccc(C(=O)/C=C/c3cc4cc(OC)ccc4nc3Cl)cc2)nnc1-c1ccc(Br)cc1
inactive: HCT-15 colon 84.2% | HT29 colon 73.8% | SNB-75 CNS 74.8% | SNB-19 CNS 78.4% | U251 CNS 82.5% | PC-3 prostate 68.2% | SK-MEL-5 melanoma 82.9% | UACC-62 melanoma 72.9% | SK-MEL-28 melanoma 99.9% | SK-MEL-2 melanoma 79.2% | EKVX NSCLC 87.4% | SN12C renal 81.5% | UO-31 renal 65.3% | TK-10 renal 93.5% | ACHN renal 92.1% | CAKI-1 renal 76.1% | A498 renal 89.5% | CCRF-CEM leukemia 58.5% | MOLT-4 leukemia 68.5%

CCCCC[C@@H]1Cc2cc(O)c(C(=O)O)c3c2[C@H](C[C@]2(OC[C@@H](CC(=O)[C@@](C)(CC)C(=O)OC)[C@@H]2C)O3)O1
inactive: HCT-15 colon 91.6% | HT29 colon 116% | SNB-75 CNS 96.9% | SNB-19 CNS 94.3% | U251 CNS 103% | PC-3 prostate 106% | SK-MEL-5 melanoma 108% | UACC-62 melanoma 88.9% | SK-MEL-28 melanoma 118% | SK-MEL-2 melanoma 101% | EKVX NSCLC 113% | SN12C renal 92.4% | UO-31 renal 99.6% | TK-10 renal 109% | ACHN renal 97.5% | CAKI-1 renal 99.9% | A498 renal 122% | CCRF-CEM leukemia 116% | MOLT-4 leukemia 90.2%

COc1ccc(Cc2cc(-c3ccccc3)nn(Cc3ccccc3)c2=O)cc1OC
inactive: HCT-15 colon 28.7% | HT29 colon 29.1% | SNB-75 CNS 58.3% | SNB-19 CNS 46.5% | U251 CNS 32.7% | PC-3 prostate 20.8% | UACC-62 melanoma 30.6% | SK-MEL-28 melanoma 59.3% | SK-MEL-2 melanoma 36.1% | EKVX NSCLC 14.4% | SN12C renal 20.2% | UO-31 renal 14.7% | TK-10 renal 49.8% | ACHN renal 27.1% | CAKI-1 renal 46.3% | CCRF-CEM leukemia 43%
active: SK-MEL-5 melanoma -3.54% | A498 renal -16.9% | MOLT-4 leukemia 9.1%

CO/N=C(/C)c1ccc(NC(=O)CSc2nnc(-c3ccncc3)n2-c2ccccc2)cc1
inactive: HCT-15 colon 73% | HT29 colon 78% | SNB-19 CNS 30.4% | U251 CNS 17.4% | PC-3 prostate 49.9% | SK-MEL-5 melanoma 25.2% | UACC-62 melanoma 26.1% | SK-MEL-28 melanoma 64.9% | SK-MEL-2 melanoma 67.6% | SN12C renal 36.1% | ACHN renal 10.1% | CAKI-1 renal 26.8% | A498 renal 89.7% | CCRF-CEM leukemia 91.6% | MOLT-4 leukemia 92.2%
active: SNB-75 CNS -16.6% | UO-31 renal 9.43% | TK-10 renal -15.3%

COc1cccc([C@H]2c3[nH]c4ccccc4c3C[C@H]3C(=O)N(CCCCCCC(=O)NO)CC(=O)N23)c1
active: SNB-75 CNS 7.84%
inactive: HCT-15 colon 105% | HT29 colon 56.7% | SNB-19 CNS 68.4% | U251 CNS 61.5% | PC-3 prostate 42.5% | SK-MEL-5 melanoma 49.8% | UACC-62 melanoma 36.8% | SK-MEL-28 melanoma 43% | SK-MEL-2 melanoma 60.1% | EKVX NSCLC 82.6% | SN12C renal 62.8% | UO-31 renal 62.5% | TK-10 renal 87.6% | ACHN renal 69.1% | CAKI-1 renal 75.1% | A498 renal 75.6% | CCRF-CEM leukemia 14% | MOLT-4 leukemia 18.5%

COc1ccc(/C=N/C2=C(C#N)C(c3cccc(Cl)c3)c3c(ccc4ccccc34)O2)cc1 (stereo not drawn)
active: SNB-75 CNS -30.1% | A498 renal -4.91%
inactive: HCT-15 colon 16.7% | HT29 colon 10.3% | SNB-19 CNS 26.8% | U251 CNS 25.6% | PC-3 prostate 23.8% | SK-MEL-5 melanoma 31.3% | UACC-62 melanoma 36.3% | SK-MEL-28 melanoma 70.1% | SK-MEL-2 melanoma 51.2% | EKVX NSCLC 33.9% | SN12C renal 39.6% | UO-31 renal 43% | TK-10 renal 82% | ACHN renal 31% | CAKI-1 renal 20.3% | CCRF-CEM leukemia 16.9% | MOLT-4 leukemia 21.8%

CCN1CCN(c2cc(C(=O)Nc3nc(-c4cc(OC)c(OC)c(OC)c4)cs3)cc(C(F)(F)F)c2)CC1
inactive: HCT-15 colon 36.4% | HT29 colon 18.3% | SNB-75 CNS 57% | SNB-19 CNS 80.7% | U251 CNS 60.9% | PC-3 prostate 57.1% | SK-MEL-5 melanoma 53.7% | UACC-62 melanoma 75.4% | SK-MEL-28 melanoma 51.8% | SK-MEL-2 melanoma 81.4% | SN12C renal 71.8% | UO-31 renal 37% | TK-10 renal 82.4% | ACHN renal 73.2% | CAKI-1 renal 84% | A498 renal 73.5% | CCRF-CEM leukemia 59% | MOLT-4 leukemia 43.9%

CC(C)N1CCN(Cc2ccc3c(NNC(=O)c4ccccc4)nc4cc(F)ccc4n23)CC1
inactive: HCT-15 colon 31.7% | HT29 colon 31.3% | SNB-75 CNS 54.7% | SNB-19 CNS 29.7% | U251 CNS 17% | PC-3 prostate 36.9% | SK-MEL-2 melanoma 59.6% | EKVX NSCLC 18.1% | SN12C renal 17.3% | TK-10 renal 36.2% | ACHN renal 10.8% | CAKI-1 renal 12.5% | CCRF-CEM leukemia 10.8% | MOLT-4 leukemia 11.7%
active: SK-MEL-5 melanoma -8.08% | UACC-62 melanoma 7.2% | UO-31 renal 8.43% | A498 renal -15.8%

Fc1ccc(-c2nn(-c3ccccc3)cc2-c2nc3ccccc3o2)cc1
inactive: HCT-15 colon 33.9% | HT29 colon 99.6% | SNB-75 CNS 119% | SNB-19 CNS 67.3% | U251 CNS 33.4% | PC-3 prostate 51.6% | UACC-62 melanoma 74.9% | LOX IMVI melanoma 24.7% | SK-MEL-28 melanoma 108% | SK-MEL-2 melanoma 125% | SN12C renal 60.1% | UO-31 renal 60.6% | TK-10 renal 126% | ACHN renal 53.9% | CAKI-1 renal 82.1% | A498 renal 45.4% | CCRF-CEM leukemia 66.4% | MOLT-4 leukemia 73.7%
